Some structures have more than one record in an assay (separate samples or runs), and their calls can disagree. Activity calls are given as the source filed them. Rule for the calls: active = hit-call score of the fitted dose curve at least 0.9, where 1 is the maximum; inactive = score below 0.9.

Read-out in this experiment: Interleukin-8 (IL8), CXCL8 (gene 3576)
The experiment in a line: BSK_LPS_IL8: BioMAP Diversity Plus: LPS Assay for Interleukin-8 (IL8) Biomarker Activity (AID 2283078). The note with it: primary human HUVEC with PBMC; actives raise or lower the signal. The method, then: BSK_LPS is a cell-based, multiplexed-readout assay that uses umbilical vein endothelium and peripheral blood mononuclear cells, a human vascular primary cell co-culture, with measurements taken at 24 hours after chemical dosing in a 96-well plate.BSK_LPS_IL8 is an assay component measured in the BSK_LPS assay. It measures IL-8 antibody related to regulation of gene expression using ELISA technology.Data from the assay component BSK_LPS_IL8 was analyzed into 1 assay endpoint. This assay endpoint, BSK_LPS_IL8, was analyzed with bidirectional fitting relative to DMSO as the negative control and baseline of activity. Using a type of binding reporter, gain or loss-of-signal activity can be used to understand changes in the signaling as they relate to the gene CXCL8. Furthermore, this assay endpoint can be referred to as a primary readout, because this assay has produced multiple assay endpoints where this one serves a signaling function. To generalize the intended target to other relatable targets, this assay endpoint is annotated to the cytokine intended target family, where the subfamily is interleukins.
The levels of cell surface (or secreted, indicated by the prefix "s") biomarker endpoints were measured by ELISA. Overt cytotoxicity to cells in confluent adherent cultures (all systems other than the BT system) was assessed by measuring total protein levels using sulforhodamine B (SRB) staining in parallel cultures at the time of biomarker measurements, indicated as SRB endpoints. For proliferation assays for adherent cell types, individual cell types are cultured at sub-confluence and relative cell numbers quantified by SRB staining at time points optimized for each system (48 h: 3C and CASM3C systems; 72 h: BT and HDF3CGF systems; 96 h: SAg system). SRB was performed by staining cells with 0.1% SRB after fixation with 10% TCA and reading wells at 560 nm.Viability and proliferation of PBMC (T cells) was quantified by Alamar Blue reduction for the SAg and BT systems. For PBMC viability (referred to as PBMC Cytotoxicity within the assay endpoint names), cells were plated (75,000/well in a 96-well plate) and then chemical samples added for 1 h before addition of activators, SEB and TSST-1 (20 ng/mL final concentration each). Cells were incubated for 90 h. Then, Alamar Blue (20 uL/well) (Invitrogen, Cat DAL1100) was added for 6 h, and the plates were read with a fluorescence microplate reader at 546/580 nm (excitation/emission). For PBMC proliferation, cells were plated and activated as above but incubated for only 16 h prior to addition of Alamar Blue. Plates were read after 6 h.
Take `CCCCCCCCCCCCCCCCOS(=O)(=O)O`: the result was inactive. Still for that read-out and setting: for `NC(N)=O` the value was “inactive”; for `S=P(N1CC1)(N1CC1)N1CC1`, “inactive”; for `CCCCOC(=O)c1ccccc1`, “inactive”.

For `NC(=O)NN=Cc1ccc([N+](=O)[O-])o1`, the result was inactive. Regarding `CCCC(CCC)C(=O)O`, the outcome was inactive. For `O=S(=O)(O)CCC(F)(F)C(F)(F)C(F)(F)C(F)(F)C(F)(F)C(F)(F)F`, the result was inactive and the half-maximal activity concentration (AC50) – broadly, the concentration at which the activity in the assay is half-maximal – is 22.5 µM (active). Regarding `OCc1c[nH]c2ccccc12`, the outcome was inactive. Regarding `O=S1(=O)CCCO1`, the result was inactive.

In the case of `C[C@@H](Oc1ccc(CNC(=O)c2cccnc2Oc2ccc3c(c2)OCO3)c(F)c1)C(=O)O`, the outcome was inactive. `CCCCCCCCN(C)C`: the outcome was inactive. The same measure, in the same setting: for `OC(Cn1cncn1)(Cn1cncn1)c1ccc(F)cc1F` the value was “inactive”; for `COc1cc2c(c(OC)c1OC)-c1ccc(OC)c(=O)cc1[C@@H](NC(C)=O)CC2`, “inactive”. Take `C=CN1CCCC1=O`: the result was inactive. On the same count and under the same terms, for `CCCCCCCCCC` the value was “inactive”. Consider `C=CCc1cc(S(=O)(=O)c2ccc(O)c(CC=C)c2)ccc1O`, for which the AC50 was 16.2 µM (active).

`CCCCN1C(=O)[C@@H]([C@H](O)C2CCCCC2)NC(=O)C12CCN(Cc1ccc(Oc3ccc(C(=O)O)cc3)cc1)CC2`: the result was inactive. The same measure, in the same setting: the entry for `O=C(O)c1ccc2c(c1)nc(C(=O)NC1CCN(C3CC3)CC1)n2Cc1cc(-c2ccc(Cl)s2)on1` is “inactive”. Still for that read-out and setting: for `Cc1ncc([C@@H](CCCCCCc2ccc3c(n2)NCCC3)CC(=O)O)cn1` the value was “inactive”; for `CCc1cccc(CC)c1N`, “inactive”; for `FC(F)C(F)(F)COCC1CO1` (stereo not given), “inactive”. On the same count and under the same terms, for `OC[C@H]1O[C@@H]2O[C@H]3[C@H](O)[C@@H](O)[C@@H](O[C@H]4[C@H](O)[C@@H](O)[C@@H](O[C@H]5[C@H](O)[C@@H](O)[C@@H](O[C@H]6[C@H](O)[C@@H](O)[C@@H](O[C@H]7[C@H](O)[C@@H](O)[C@@H](O[C@H]1[C@H](O)[C@H]2O)O[C@@H]7CO)O[C@@H]6CO)O[C@@H]5CO)O[C@@H]4CO)O[C@@H]3CO` the value was “inactive”; for `O=S(=O)(O)c1ccc(N=Nc2c(O)ccc3cc(S(=O)(=O)O)ccc23)cc1`, “inactive”. For the compound `CCCCCCOC(=O)CC(CC(=O)OCCCCCC)(OC(=O)CCC)C(=O)OCCCCCC`, the result was inactive. On the same count and under the same terms, for `c1ccc2ncccc2c1` the value was “inactive”; for `Cn1cc[nH]c1=S`, “inactive”; for `C[Si](C)(C)C(F)(F)C(F)(F)C(F)(F)F`, “inactive”.

For the compound `FC(F)(F)C(F)(F)C(F)(F)C(F)(F)C(F)(F)C(F)(F)I`, the result was inactive.

For `O=C(O)c1cccc(C(=O)O)c1`, the outcome was inactive. Same read-out and setting: the entry for `CNC(C)=O` is “inactive”; for `Nc1ccn([C@@H]2O[C@H](CO)[C@@H](O)[C@@H]2O)c(=O)n1` it is “inactive”. In the case of `CCCCCCCC/C=C\CCCCCCCC(=O)OC[C@@H](O)[C@H]1OC[C@H](O)[C@H]1O`, the result was inactive. Still for that read-out and setting: the entry for `CCOc1ccc2[nH]cc(C(=O)NCc3ccccc3)c(=O)c2n1` is “inactive”. On to `O=C1CN(N=Cc2ccc([N+](=O)[O-])o2)C(=O)N1`, for which the outcome was inactive. Same read-out and setting: for `OC(CCl)CCl` the value was “inactive”; for `FC(F)(F)COC(OCC(F)(F)F)OCC(F)(F)F`, “inactive”; for `OC(O)(C(F)C(O)(O)C(F)(F)F)C(F)(F)F`, “inactive”. The same measure, in the same setting: for `Cn1c(=O)c2[nH]cnc2n(C)c1=O` the value was “inactive”; for `COCc1nnc(-c2ccc[n+]([O-])c2)n1-c1c(Cl)c(Cl)cc2[nH]c(=O)c(=O)[nH]c12`, “inactive”.

Source of the values: PubChem BioAssay (EPA / NIEHS).
